# RORgamma inh: qHTS for inhibitors of ROR gamma transcriptional activity | Nuclear receptor ROR-gamma (Mus musculus), P51450 | Drosophila S2 Gal4-RORgamma UAS-luciferase reporter, 20 h | Potency, µM (highest dose often 53.6 µM), for the others: top-dose activity change, negative = inhibition, actives largely listed as inhibitors | hit rate 5.4% among 310,000 | AID 2551, 2010; further: potency means the concentration at half of the fitted maximal effect; nearly all actives have a fitted effect of over 60% in size
# Target sequence (P51450 whole entry, looked up, the tested form may be a part): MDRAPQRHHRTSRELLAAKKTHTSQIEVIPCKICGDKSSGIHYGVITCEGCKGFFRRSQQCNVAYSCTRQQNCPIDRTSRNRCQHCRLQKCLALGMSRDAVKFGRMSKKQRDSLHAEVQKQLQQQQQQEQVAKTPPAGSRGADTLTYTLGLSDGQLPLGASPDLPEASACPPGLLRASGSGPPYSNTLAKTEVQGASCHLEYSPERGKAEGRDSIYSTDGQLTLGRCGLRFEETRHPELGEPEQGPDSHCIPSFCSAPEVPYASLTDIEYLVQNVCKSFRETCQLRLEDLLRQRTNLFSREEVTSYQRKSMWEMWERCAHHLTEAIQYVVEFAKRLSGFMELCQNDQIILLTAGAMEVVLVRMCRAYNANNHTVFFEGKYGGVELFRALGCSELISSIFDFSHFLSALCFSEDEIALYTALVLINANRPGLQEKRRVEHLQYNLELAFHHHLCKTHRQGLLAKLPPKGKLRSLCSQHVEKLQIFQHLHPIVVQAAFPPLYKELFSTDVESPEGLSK
#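 Luminescence from a UAS-regulated Photinus luciferase reporter in stably transfected Drosophila Schneider cells is measured; decreased signal marks ROR gamma inhibition. Fusion expression is induced by 700 uM copper sulfate for 20 hr.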
# IL-1B inflam inh: qHTS for Inhibitors of Inflammasome Signaling: IL-1-beta AlphaLISA Primary Screen. THP-1 LPS/ATP IL-1B secretion, AlphaLISA, 16 h; active compounds read low. activity change, % at 57.5 µM. hit rate 4.7% among 360,000; in the data active means activity change below about -50%; inconclusive means mostly about -30% to -49%
#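 Secreted IL-1B measured by AlphaLISA bead assay after 16 h compound exposure of THP-1 cells; compounds (final up to 57.5 uM) added 1 h before LPS (250 ng/mL) and ATP (1.25 mM) stimulation; lower signal means less secretion.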
# LDHA inh: qHTS assay for inhibitors of human lactate dehydrogenase; AID 1347041, 2019; hit rate 0.15% among 480,000; activity change, % (values are at about 110 or 230 µM); purified LDHA, NADH/diaphorase-resazurin fluorescence; active compounds read low; in the data active means activity change below about -30%; inconclusive means mostly about -25% to -30%;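 further: plate controls were DMSO wells for no effect and wells without enzyme for full effect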
#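 Resorufin fluorescence (ex540/em590), read at 0 and 20 min after diaphorase/resazurin addition, reports the NADH left after a 5 min room-temperature reaction of 2 nM human LDH5 with 0.06 mM NADH and 0.2 mM pyruvate.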
# Gal4-VP16 FLuc: VP16 counterscreen qHTS for inhibitors of ROR gamma transcriptional activity; Potency, µM (titrated, usually from 53.6 µM), without a hit: top-dose activity, negative = inhibition, most hits filed as inhibitors; Drosophila S2 Gal4-VP16 UAS-luciferase, luminescence, 20 h; hit rate 3.5% among 310,000;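 further: Gal4-VP16 expression switched on by copper sulfate through the metallothionein promoter; potency means the concentration at half of the fitted maximal effect; nearly all actives have a fitted effect of over 50% in size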
# DT40 TDP1 CPT: qHTS for Inhibitors of human tyrosyl-DNA phosphodiesterase 1 (TDP1): qHTS in cells in presence of CPT | hit rate 12% among 420,000 | chicken DT40 Tdp1-/-;hTDP1 cells + 20 nM CPT, ATP luminescence, 48 h | Potency, µM (series often up to 46.2 µM), without a hit: at the highest dose activity change, negative = growth inhibition, most hits filed as inhibitors | AID 686979, 2013; further: potency means the concentration at half of the fitted maximal effect; nearly all actives have a fitted effect of over 55% in size
#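 Chicken DT40 Tdp1-/- cells stably complemented with human TDP1 were seeded at 400 cells/well in medium containing 20 nM camptothecin, exposed to pin-transferred compounds, and grown at 37 °C for at least 48 hr. Viability was read as ATP luminescence.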
# DT40 TDP1 no CPT: qHTS for Inhibitors of human tyrosyl-DNA phosphodiesterase 1 (TDP1): qHTS in cells in absence of CPT | AID 686978, 2013 | hit rate 15% among 420,000 | DT40 Tdp1-/- hTDP1 cells, no CPT, ATP luminescence, 48 h | Potency, µM (series often up to 46.2 µM), for the others: at the highest dose activity change, negative = growth inhibition, usual class: inhibitors; further: potency means the concentration at half of the fitted maximal effect; nearly all actives have a fitted effect of over 55% in size
#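 Chicken DT40 Tdp1-/- cells complemented with human TDP1, screened without camptothecin (DMSO vehicle only), 400 cells/well. Compounds pin-transferred, cells incubated at 37 °C for at least 48 hr. Growth read as ATP-dependent luminescence (CellTiter-Glo, 30 min at RT).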
# * marks the source's active call; other numbers are inactive results; ? = inconclusive; · = not tested or not shown; [ ] = dose if it differs, or a comment. The list is not random: actives were taken first. Their share in the collection is about 18%. Unless noted, the call rests on the fitted dose curve; in most records, active means well fitted curve in the direction sought with a large enough effect; inconclusive means small, poorly fitted or top-dose-only effect, or another doubt; inactive means no such curve, though single readings can be large; an effect the other way counts as inactive or inconclusive. Unless noted, on the % scale 0 is the no-effect control and ±100 the full control effect.
SMILES,RORgamma inh,IL-1B inflam inh,LDHA inh,Gal4-VP16 FLuc,DT40 TDP1 CPT,DT40 TDP1 no CPT
COc1ccc([C@H]2C[C@@H](O)[C@H](n3cc(-c4ccc(F)cc4)nn3)CN2CC2CCCCC2)cc1,·,3,-6,·,?,6.5µM*
CC(C)(C)OC(=O)Nc1ccccc1-n1nnnc1C(C(=O)c1ccccc1)N1CCN(c2ccccn2)CC1 (stereo unspecified),·,-4,3,·,?,?
NC1=NN=C(N2N=C(c3ccc(Br)cc3)CC2(O)C(F)(F)F)n2ncnc2C1 (stereo unspecified),?,-5,1,18µM*,10%,-22%
COc1cc(OC)cc(-c2nnc(SCC(=O)N3CCCc4ccccc43)o2)c1,30%,-3,0,2%,?,21µM*
O=C(Nc1ccccc1-c1ccccc1)c1ccc(Cl)cc1,·,·,3,·,·,·
COc1ccc(CC(=O)Nc2cc3oc4ccccc4c3cc2OC)cc1,33%,?,-4,-19%,?,?
CCN(Cc1ccccc1)S(=O)(=O)c1cc(Br)cc2c1N(C(=O)C1CC1)CC2,·,·,-10,·,10µM*,8.2µM*
O=C(Nc1nnc(CSCc2ccc(Cl)cc2)s1)c1cccc([N+](=O)[O-])c1,11µM*,7,-4,10µM*,-2%,?
CSc1ccccc1NC(=O)c1c(F)cccc1F,·,·,2,·,·,·
CCc1ccc(S(=O)(=O)N[C@@H](C)C(=O)NCc2cscn2)cc1,·,·,2,·,·,·
CN1CCN(C(=O)c2cnn(-c3ccccc3)c2C2CCN(C(=O)OC(C)(C)C)CC2)CC1,·,·,5,·,-3%,-10%
Cc1ccc(/C=N/NC(=O)c2ccc3c(c2)OCCO3)s1,5.6µM*,16,-13,?,21µM*,21µM*
COc1ccc(-c2cc3nc(C)c(CCC(=O)N4CCN(c5ccc(F)cc5)CC4)c(C)n3n2)c(OC)c1,·,·,2,·,23µM*,16µM*
Cc1ccc(/C=N/NC(=O)c2cccc(S(=O)(=O)Nc3ccccc3Cl)c2)s1,7.1µM*,1,-6,5µM*,-27%,-28%
COc1cc(C(CCN2CCCCC2)c2c(OC)cc(OC)c3c(-c4ccccc4)cc(=O)oc23)cc(OC)c1OC (stereo unspecified),?,?,0,?,18µM*,?
O=C1NC(C(=O)O)=CC(c2ccccc2Cl)N1 (stereo unspecified),·,·,8,·,·,·
Cc1cccc(/C=N/NC(=O)c2cc3c(s2)-c2ccccc2CC3)c1,-43%,0,-4,4%,16µM*,15µM*
Cc1noc(C)c1CCC(=O)Nc1nc(-c2ccc3c(c2)OCCO3)cs1,·,·,-21,·,·,·
Fc1ccc(/C=N/Nc2ccc(Cl)cc2)cc1F,·,·,-5,·,·,·
COC(=O)c1sccc1NC(=S)OC,14%,-3,-5,3%,18%,-26%
Cn1c2ccccc2c2cnn(CC(=O)NCCCN3CCN(c4ccccc4F)CC3)c(=O)c21,5%,-21,-11,-6%,?,15µM*
O=C(CCCN1C(=O)c2cccc3cccc(c23)C1=O)N1CCN(c2ccccc2O)CC1,?,-14,1,-1%,?,15µM*
CC(C)(C)c1ccc(C(=O)NC(=S)Nc2nc3c(s2)CCCC3)cc1,1.8µM*,?,-9,4.5µM*,26µM*,29µM*
COC(=O)c1cccc(Nc2c3c(nc4ccccc24)CCC3)c1,29%,-98*,-5,1%,7.3µM*,10µM*
O=C(c1ccc2ccccc2c1)N1CCc2ccccc21,17%,21,-11,4%,12%,-11%
SMILES,RORgamma inh,IL-1B inflam inh,LDHA inh,Gal4-VP16 FLuc,DT40 TDP1 CPT,DT40 TDP1 no CPT
CC(=O)CSc1ccc(-c2nc3cc(C)c(C)cc3[nH]2)cn1,-8%,-82*,-1,1%,?,?
Cc1ccc(OCC(=O)Nc2ccc(S(=O)(=O)Nc3ccccn3)cc2)c(C)c1,9%,-3,-1,2%,?,18µM*
Cc1nc(N2CCN(S(=O)(=O)c3ccc(Br)cc3)CC2)c2c(C)c(C)sc2n1,41%,21,-1,-3%,21µM*,?
CC(C)c1ncncc1C(=O)O,·,·,11,·,·,·
CNS(=O)(=O)c1ccc(NC(=O)CCc2c(C)nc3c4ccccc4nn3c2C)cc1,·,·,0,·,·,·
O=C(NC(=S)NCc1ccc2c(c1)OCO2)c1ccccc1,20µM*,-4,-10,18µM*,15%,1%
COc1ccc(S(=O)(=O)N(C)c2ccc(C(=O)NCc3ccco3)cc2)cc1,11%,-8,4,18%,?,?
O=C(NC(=S)NC1CCCc2ccccc21)c1ccc(F)cc1 (stereo unspecified),8.9µM*,-5,1,16µM*,?,?
Cc1ccc(OCC(=O)N/N=C/c2cn(C)c3ccccc23)cc1,-39%,12,0,-4%,-12%,-33%
COc1cccc(NC(=O)c2oc3ccccc3c2NC(C)=O)c1,2%,-16,-6,3%,2%,-18%
CC(C)N(C(=O)[C@H]1C[C@H](CC(=O)NCCCn2ccnc2)C(=O)N2CCc3c([nH]c4ccc(Cl)cc34)[C@]12C)C(C)C,·,?,-1,·,?,18µM*
CCOC(=O)c1c(C)[nH]c(C(=O)OCC(=O)Nc2cc(C)nn2-c2ccccc2)c1C,·,-11,-9,·,?,18µM*
